In PubChem BioAssay AID1159580 (chemical genetic matrix, 2015):
Hit rate of the full screen: of about 5,500 compounds, about 2,000 (36%) were called active. Not shown: some 18% with an inconclusive outcome. Rule as the data show it: active = normalized growth mostly below about 0.91 (no sharp cut-off); inconclusive = no clear call, values can overlap the other calls; inactive = mostly above about 0.92. Some of the results follow.

Test: chemical genetic growth profiling, strain panel (AID 1159580);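 also: tested at 20 µM; growth read once vehicle control cultures reached saturation at 30 °C; 1 = growth at the plate median or of vehicle wells; lower values mean less growth of the strain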
Conditions: S. cerevisiae deletion strains, growth OD

Measured: normalized growth

CC(=O)O[C@@H]1CC2C(C)(C)[C@H](O)CC[C@]2(C)C2CC[C@@]3(C)[C@H](c4ccoc4)OC(=O)[C@H]4O[C@]43[C@@]21C (stereo partly specified)
inactive: locus YAL013W, strain DEP1, active compounds read low 1.01 | locus YBR021W, strain FUR4, active compounds read low 0.971 | locus YBR229C, strain ROT2, active compounds read low 0.996 | locus YCL029C, strain bik1, active compounds read low 0.997 | locus YDL035C, strain GPR1, active compounds read low 0.983 | locus YDL074C, strain BRE1, active compounds read low 0.994 | locus YDL101C, strain DUN1, active compounds read low 1.02 | locus YDL134C, strain PPH21, active compounds read low 0.982 | locus YDL185W, strain tfp1, active compounds read low 1.02 | locus YDL192W, strain arf1, active compounds read low 0.999 | locus YDR101C, strain arx1, active compounds read low 0.993 | locus YDR150W, strain NUM1, active compounds read low 1 | locus YDR162C, strain NBP2, active compounds read low 1.01 | locus YDR318W, strain mcm21, active compounds read low 1.02 | locus YDR388W, active compounds read low 1.01 | locus YDR502C, strain sam2, active compounds read low 1.02 | locus YEL061C, strain CIN8, active compounds read low 1.01 | locus YER110C, active compounds read low 1.03 | locus YER155C, strain BEM2, active compounds read low 1.01 | locus YER167W, strain BCK2, active compounds read low 1.01 | locus YGL078C, strain dbp3, active compounds read low 1.04 | locus YGL086W, strain mad1, active compounds read low 1.02 | locus YGL248W, strain PDE1, active compounds read low 1.02 | locus YGR078C, strain PAC10, active compounds read low 1.05 | locus YGR135W, strain pre9, active compounds read low 1.06 | locus YGR252W, strain gcn5, active compounds read low 1.03 | locus YHR030C, strain SLT2, active compounds read low 1.01 | locus YHR079C, strain IRE1 (second series), active compounds read low 1.01 | locus YHR094C, strain hxt1, active compounds read low 1.01 | locus YHR129C, strain ARP1, active compounds read low 1 | locus YHR200W, strain rpn10, active compounds read low 1.01 | locus YIL066C, strain RNR3, active compounds read low 0.984 | locus YIL073C, strain SPO22, active compounds read low 1.03 | locus YIL125W, strain kgd1, active compounds read low 1.01 | locus YIR030C, strain dcg1, active compounds read low 1.01 | locus YJL095W, strain BCK1, active compounds read low 1.03 | locus YJL134W, strain LCB3, active compounds read low 1.01 | locus YJL168C, strain set2, active compounds read low 1.02 | locus YJL187C, strain SWE1 (second series), active compounds read low 1.03 | locus YKL009W, strain mrt4, active compounds read low 0.996 | locus YKL068W, active compounds read low 0.996 | locus YKL085W, strain MDH1 (second series), active compounds read low 1.01 | locus YKL085W, strain MDH1, active compounds read low 1.01 | locus YKR001C, strain vps1, active compounds read low 1.01 | locus YLR039C, strain RIC1, active compounds read low 1.07 | locus YLR058C, strain SHM2, active compounds read low 1.01 | locus YLR102C, strain apc9, active compounds read low 1.01 | locus YLR262C, strain YPT6, active compounds read low 1.13 | locus YLR268W, strain sec22, active compounds read low 0.975 | locus YLR342W, strain FKS1 (second series), active compounds read low 1.02 | locus YLR371W, strain rom2, active compounds read low 1.01 | locus YLR418C, strain cdc73, active compounds read low 1.02 | locus YML016C, strain PPZ1, active compounds read low 1.01 | locus YML032C, strain rad52, active compounds read low 0.978 | locus YML124C, strain tub3, active compounds read low 1.02 | locus YMR078C, strain ctf18, active compounds read low 1.01 | locus YMR223W, strain ubp8, active compounds read low 1 | locus YMR307W, strain GAS1, active compounds read low 1.09 | locus YNL067W, strain RPL9B, active compounds read low 1.04 | locus YNL153C, strain GIM3, active compounds read low 1.04 | locus YNL233W, strain BNI4, active compounds read low 1.02 | locus YNL250W, strain rad50, active compounds read low 1.04 | locus YNL271C, strain bni1, active compounds read low 1.03 | locus YNL298W, strain CLA4, active compounds read low 1.01 | locus YNL307C, strain MCK1, active compounds read low 1.02 | locus YNR052C, strain pop2, active compounds read low 1.04 | locus YOL006C, strain TOP1, active compounds read low 1.01 | locus YOL012C, strain htz1 0.714 | locus YOL147C, strain pex11, active compounds read low 1.01 | locus YOR061W, strain CKA2, active compounds read low 1 | locus YOR069W, strain VPS5, active compounds read low 1.01 | locus YOR136W, strain idh2, active compounds read low 1.01 | locus YOR144C, strain elg1, active compounds read low 1.01 | locus YOR184W, strain ser1, active compounds read low 0.993 | locus YOR316C, strain cot1, active compounds read low 1.02 | locus YPL241C, strain CIN2, active compounds read low 1.01 | locus YPR119W, strain clb2, active compounds read low 1.01 | locus YPR141C, strain kar3, active compounds read low 1 | locus YPR163C, strain tif3, active compounds read low 1.02 | locus YPR167C, strain met16, active compounds read low 1.02 | strain wtn01, active compounds read low 0.984
